# PubChem BioAssay AID1626 (SRMLSC, 2009)
# About 2,000 (0.91%) of roughly 220,000 compounds were called active. Inconclusive results (about 2%) are left out. No stated cut-off is given here; in the data, inconclusive means inhibition above about 80% without an active follow-up result; inactive means below that; test concentration not stated here. Not all results are given here. Measured potencies and affinities stand elsewhere.
# Assay: M. tuberculosis H37Rv growth inhibitors, H37Rv strain (AID 1626);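 further: bacteria incubated seven days before Alamar blue readout; 0% = bacteria only wells and 100% = bacteria with antibiotic wells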
# Conditions: stronger effect = higher value, concentration not given here
row,Structure (SMILES),inhibition
1,COc1ccccc1CCc1nnc(CCC(=O)NC(C)Cc2cccc(C)n2)o1 (stereo unspecified),-7.73% (inactive)
2,CCOc1cc(/C=C2\SC(=N)N(c3nonc3N)C2=O)ccc1OCCN1CCOCC1,4.53% (inactive)
3,CCOc1cc(/C=C2\SC(=N)N(c3nonc3N)C2=O)ccc1OCC(N)=O,4% (inactive)
4,COc1ccc(/C=C2\SC(=N)N(c3ccc(F)cc3)C2=O)cc1OC,-3.05% (inactive)
5,COc1cc(/C=C2\SC(=N)N(c3ccc(F)cc3)C2=O)ccc1O,7.97% (inactive)
6,CCN1C(c2ccccc2)=C(c2ccccc2)S/C1=C\C=C1/SC(=S)N(C)C1=O,3.07% (inactive)
7,Cc1cccnc1-n1c(CN2C(=O)c3ccccc3C2=O)nc2ccccc2c1=O,-3.32% (inactive)
8,CCOC(=O)c1c(CSC(=N)N)n(C)c2cc(Br)c(OC(C)=O)cc12,1.34% (inactive)
9,CCOC(=O)c1c(CSC(=N)N)n(-c2ccccc2)c2cc(Br)c(OC(C)=O)cc12,-0.53% (inactive)
10,O=C(CN=C1NS(=O)(=O)c2ccccc21)OCC(=O)c1cc(F)ccc1F,-7.99% (inactive)
11,c1ccc(-c2nnc3sc(Cc4cccs4)nn23)cc1,15.9% (inactive)
12,c1coc(-c2nnc3sc(Cc4cccs4)nn23)c1,-0.74% (inactive)
13,c1ccc(OCc2nn3c(-c4ccccn4)nnc3s2)cc1,-10.6% (inactive)
14,c1csc(Cc2nn3c(-c4ccncc4)nnc3s2)c1,-11.8% (inactive)
15,c1ccc(CCc2nn3c(-c4ccncc4)nnc3s2)cc1,-0.85% (inactive)
16,Clc1ccccc1-c1nnc2sc(CCc3ccccc3)nn12,5.64% (inactive)
17,C1CCC(c2nn3c(-c4n[nH]c5c4CCC5)nnc3s2)CC1,9.35% (inactive)
18,c1ccc(OCc2nn3c(-c4ccncc4)nnc3s2)cc1,-8.19% (inactive)
19,O=C(OCc1nc2ccccc2s1)c1cnccn1,-4.85% (inactive)
20,O=C(c1ccc(=O)[nH]n1)N1CCc2ccccc2C1,5.26% (inactive)
21,COC(=O)CCSCC(=O)Nc1nnc(C)s1,-2.82% (inactive)

row,Structure (SMILES),inhibition
1,CCN(CC)C(=O)CSc1nnc(-c2ccc(F)cc2)n1N,3.27% (inactive)
2,CC(=O)Oc1ccc(C(=O)Nc2cccc(C(=O)c3cccc(NC(=O)c4ccc(OC(C)=O)cc4)c3)c2)cc1,74.4% (inactive)
3,COC1=CC(=O)CC(C)C12Oc1cc(OC)cc(OC)c1C2=O (stereo unspecified),-7.12% (inactive)
4,COCCNC(=O)/C(C#N)=C\c1ccc(CNS(=O)(=O)c2ccccc2)o1,-0.59% (inactive)
5,O=C1c2ccccc2C(O)(c2ncc[nH]2)N1CCc1ccccc1 (stereo unspecified),-2.48% (inactive)
6,OCCN1CCN(c2nc(NCc3ccco3)c3ccccc3n2)CC1,-2.39% (inactive)
7,Clc1nc(NCc2ccco2)nc(N2CCCCC2)n1,5.51% (inactive)
8,OCCNc1nc(N2CCN(Cc3ccccc3)CC2)nc2ccccc12,-8.82% (inactive)
9,COc1ccccc1Nc1nc(NCc2ccco2)c2ccccc2n1,83.7% (inactive)
10,c1ccc2c(NCC3CCCO3)nc(N3CCCCC3)nc2c1 (stereo unspecified),1.41% (inactive)
11,c1ccc(CNc2nc(NCc3ccco3)nc(N3CCOCC3)n2)cc1,10.6% (inactive)
12,CCOCCCNC(=O)c1cc2c(=O)n3cccc(C)c3nc2n1C,1.27% (inactive)
13,c1ccc(-c2ncc3c(ccc4ccccc43)n2)cc1,4.61% (inactive)
14,CCOc1ncccc1C(=O)Nc1ccccc1C(=O)NCc1ccc2c(c1)OCO2,-0.12% (inactive)
15,Cc1ccccc1Nc1nc(N)nc(CSc2nnc(C)n2C)n1,3.87% (inactive)
16,NC1=NC(c2ccccc2Cl)n2c(nc3ccccc32)N1 (stereo unspecified),7.21% (inactive)
17,NC1=NC(c2ccc(Cl)cc2)n2c(nc3ccccc32)N1 (stereo unspecified),4.44% (inactive)
18,CCn1c2ccccc2c2cc(C3N=C(N)Nc4nc5ccccc5n43)ccc21 (stereo unspecified),-6.84% (inactive)
19,Cc1cccc(C2N=C(N)Nc3nc4ccccc4n32)c1 (stereo unspecified),-9.29% (inactive)
20,Cc1ccc(C2N=C(N)Nc3nc4ccccc4n32)cc1 (stereo unspecified),-6.16% (inactive)
21,CCOC(=O)C1=C(C)Nc2nc3ccccc3n2C1c1ccccc1 (stereo unspecified),-9.7% (inactive)

row,Structure (SMILES),inhibition
1,O=C1C2C3CCC(C3NCc3ccccc3)C2C(=O)N1Cc1ccccc1 (stereo unspecified),-0.18% (inactive)
2,OC(CSc1ccc(F)cc1)CN1CCN(c2ccccc2)CC1 (stereo unspecified),2.78% (inactive)
3,Cc1nc(-c2nc(-c3c(C(=O)NNC(=O)Nc4ccccc4)noc3C)cs2)cs1,1.03% (inactive)
4,Cc1nc(NC(=O)c2cc(-n3cnnc3)ccc2Cl)ccc1Br,0.92% (inactive)
5,O=C(NC12CC3CC(CC(C3)C1)C2)c1ccc(=O)oc1,-2.56% (inactive)
6,O=C(NC12CC3CC(CC(C3)C1)C2)c1ccccc1,2.5% (inactive)
7,O=C(COC(=O)c1ccc(-c2ccc([N+](=O)[O-])cc2)o1)NC(=O)NC1CCCCC1,31% (inactive)
8,COc1ccc(CC(=O)OCC(=O)NC(=O)NC23CC4CC(CC(C4)C2)C3)cc1,0.65% (inactive)
9,CCN(Cc1cc2ccc(C)cc2[nH]c1=O)C(=O)c1cccnc1,3.56% (inactive)
10,COCCSc1nnc(NS(=O)(=O)c2ccc(C)cc2)s1,-4.12% (inactive)
11,O=C(CSc1nnc(-c2ccco2)n1Cc1ccccc1)OC1CCCCC1,-11.8% (inactive)
12,N/C(=N\OC(=O)/C=C/c1ccccc1)c1ccc(Cl)cc1,1.43% (inactive)
13,COC(=O)c1cc(C#N)c(N2CCOCC2)nc1C,-9.18% (inactive)
14,O=C(O)c1cc(Cl)ccc1-c1ccc(/C=C/c2cc(C(F)(F)F)[nH]c(=O)n2)o1,-1.69% (inactive)
15,O=C(O)c1ccccc1-c1ccc(/C=C/c2cc(C(F)(F)F)[nH]c(=O)n2)o1,-2.38% (inactive)
16,Cc1ccc(S(=O)(=O)Nc2cc(C(C(=O)OC(C)C)C(=O)C(F)(F)F)c(O)c3ccccc23)c(C)c1 (stereo unspecified),-10.5% (inactive)
17,CCc1nc(N)c(C#N)c(-c2ccc(OC)c(OC)c2)c1C,-2.13% (inactive)
18,O=C(/C=C/c1ccc(OCCCF)cc1)Nc1ccnc(-c2cccnc2)n1,-6.59% (inactive)
19,COc1ccc(CNC(=O)/C=C/c2ccc(OCCCF)cc2)cc1,11.3% (inactive)
